This note sets out measurements from article PMC7862700, “An all-to-all approach to the identification of sequence-specific readers for epigenetic DNA modifications on cytosine”.

Common to all, as to test: DAPPL (digital affinity profiling via proximity ligation, sequencing); 10 mM Tris-HCl pH 7.5, 50 mM NaCl, 1 mM DTT, 4% glycerol, room temperature, 30 min; GST-TFs on glutathione beads, 16-mer random dsDNA library, 0.1% formaldehyde crosslink after washing; high values mean tight binding
One test has as its target T1, FEV (Homo sapiens, UniProt Q99581 1-238).
T1 sequence: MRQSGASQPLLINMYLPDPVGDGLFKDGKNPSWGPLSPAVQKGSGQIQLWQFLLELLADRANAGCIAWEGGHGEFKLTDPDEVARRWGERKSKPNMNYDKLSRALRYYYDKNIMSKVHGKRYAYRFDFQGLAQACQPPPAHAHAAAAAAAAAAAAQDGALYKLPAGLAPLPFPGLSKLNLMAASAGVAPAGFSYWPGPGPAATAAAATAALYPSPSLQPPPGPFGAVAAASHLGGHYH
Conditions: protein: recombinant; tags: N-terminal GST; dsDNA, one strand shown. The method, boiled down:
(§1)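 Binding signal is each hexamer's read frequency for a factor divided by its frequency in the tag-only sample. The factors were GST-fused human transcription factors from yeast, captured on glutathione beads, DNA-barcoded and pooled with that sample. Pools were incubated with 200 nmole of a random double-stranded 16-mer DNA library in Tris/NaCl/DTT/glycerol buffer at room temperature for 30 min, then washed, crosslinked with 0.1% formaldehyde, proximity-ligated with BsaI/T4 ligase (1 h, 37 °C), PCR-amplified and sequenced on an Illumina NextSeq500.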

Another test concerns the target ETV5 (Homo sapiens, UniProt P41161 1-510). Conditions: protein: recombinant; tags: N-terminal GST; dsDNA, one strand shown. Summed up: as §1
The target of another test is HSF1 (Homo sapiens, UniProt Q00613 1-529). The following applies: protein: recombinant; tags: N-terminal GST; chain copies: 3; dsDNA, one strand shown. Summed up:
as §1

Another test addresses T2, SPIC (Homo sapiens, UniProt Q8N5J4 1-248).
T2 sequence: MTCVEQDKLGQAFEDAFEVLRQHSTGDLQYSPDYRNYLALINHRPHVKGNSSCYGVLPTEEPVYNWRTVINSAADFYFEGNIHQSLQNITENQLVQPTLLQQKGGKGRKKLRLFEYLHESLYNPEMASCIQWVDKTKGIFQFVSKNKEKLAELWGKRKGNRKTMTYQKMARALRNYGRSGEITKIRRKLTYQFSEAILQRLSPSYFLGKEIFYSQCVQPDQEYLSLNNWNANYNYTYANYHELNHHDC
Conditions: protein: recombinant; tags: N-terminal GST; dsDNA, one strand shown. Summed up:
as §1

The target of another test is ELF4 (Homo sapiens, UniProt Q99607 1-663). The following applies: protein: recombinant; tags: N-terminal GST; dsDNA, one strand shown. The method, boiled down:
as §1

In a further test the target is T3, ELK4 (Homo sapiens, UniProt P28324-2 1-405).
T3 sequence: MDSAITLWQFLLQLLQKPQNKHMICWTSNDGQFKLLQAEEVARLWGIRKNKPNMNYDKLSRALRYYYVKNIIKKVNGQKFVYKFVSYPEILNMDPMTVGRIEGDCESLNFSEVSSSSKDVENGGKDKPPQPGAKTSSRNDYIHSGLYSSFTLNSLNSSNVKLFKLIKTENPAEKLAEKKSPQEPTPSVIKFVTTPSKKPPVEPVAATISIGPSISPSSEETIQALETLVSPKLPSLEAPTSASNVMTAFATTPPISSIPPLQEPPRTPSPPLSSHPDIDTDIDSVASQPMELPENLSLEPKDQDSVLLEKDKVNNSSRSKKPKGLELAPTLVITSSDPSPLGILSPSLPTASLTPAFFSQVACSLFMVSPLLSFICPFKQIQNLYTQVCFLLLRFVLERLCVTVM
Conditions: protein: recombinant; tags: N-terminal GST; dsDNA, one strand shown. Summed up: as §1

For a further test, the target named is T4, ETV2 (Homo sapiens, UniProt O00321 1-342).
T4 sequence: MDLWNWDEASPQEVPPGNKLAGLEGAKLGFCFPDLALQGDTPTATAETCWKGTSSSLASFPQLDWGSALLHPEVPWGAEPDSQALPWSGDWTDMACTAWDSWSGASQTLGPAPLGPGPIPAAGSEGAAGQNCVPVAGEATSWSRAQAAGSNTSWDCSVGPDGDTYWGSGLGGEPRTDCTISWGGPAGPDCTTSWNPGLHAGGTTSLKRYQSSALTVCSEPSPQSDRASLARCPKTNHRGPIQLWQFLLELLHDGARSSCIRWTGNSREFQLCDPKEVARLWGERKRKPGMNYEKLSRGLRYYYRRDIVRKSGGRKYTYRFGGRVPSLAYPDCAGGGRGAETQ
Conditions: protein: recombinant; tags: N-terminal GST; dsDNA, one strand shown. The method, boiled down: as §1

The next test deals with T5, ELF3 (Homo sapiens, UniProt P78545 1-371).
T5 sequence: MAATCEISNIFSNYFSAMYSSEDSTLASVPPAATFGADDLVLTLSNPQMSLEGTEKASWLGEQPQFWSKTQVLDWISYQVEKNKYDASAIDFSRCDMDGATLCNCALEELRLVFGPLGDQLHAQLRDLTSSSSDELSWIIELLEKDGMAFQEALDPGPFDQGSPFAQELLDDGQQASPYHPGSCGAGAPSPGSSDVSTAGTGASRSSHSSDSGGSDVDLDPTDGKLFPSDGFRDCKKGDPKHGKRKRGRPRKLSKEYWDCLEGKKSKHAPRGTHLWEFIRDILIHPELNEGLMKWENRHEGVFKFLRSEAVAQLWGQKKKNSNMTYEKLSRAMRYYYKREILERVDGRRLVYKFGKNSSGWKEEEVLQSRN
The following applies: protein: recombinant; tags: N-terminal GST; dsDNA, one strand shown. The method, boiled down: as §1

The target in the next test is CRX (Homo sapiens, UniProt O43186 1-299). The following applies: protein: recombinant; tags: N-terminal GST; dsDNA, one strand shown. Summed up: as §1
CRX, sequence (O43186 whole entry): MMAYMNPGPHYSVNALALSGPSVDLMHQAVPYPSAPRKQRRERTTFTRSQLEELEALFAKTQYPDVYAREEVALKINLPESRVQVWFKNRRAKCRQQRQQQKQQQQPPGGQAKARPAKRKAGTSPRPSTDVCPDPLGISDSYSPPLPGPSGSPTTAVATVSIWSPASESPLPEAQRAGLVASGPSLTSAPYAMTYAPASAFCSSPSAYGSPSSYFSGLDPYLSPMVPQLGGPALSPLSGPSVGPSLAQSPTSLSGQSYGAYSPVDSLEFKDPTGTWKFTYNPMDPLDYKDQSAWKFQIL
The target of another test is ETV1 (Homo sapiens, UniProt P50549 1-477). Conditions: protein: recombinant; tags: N-terminal GST; dsDNA, one strand shown. Summed up:
as §1

The target of a further test is T6, ERF (Homo sapiens, UniProt P50548 1-548).
T6 sequence: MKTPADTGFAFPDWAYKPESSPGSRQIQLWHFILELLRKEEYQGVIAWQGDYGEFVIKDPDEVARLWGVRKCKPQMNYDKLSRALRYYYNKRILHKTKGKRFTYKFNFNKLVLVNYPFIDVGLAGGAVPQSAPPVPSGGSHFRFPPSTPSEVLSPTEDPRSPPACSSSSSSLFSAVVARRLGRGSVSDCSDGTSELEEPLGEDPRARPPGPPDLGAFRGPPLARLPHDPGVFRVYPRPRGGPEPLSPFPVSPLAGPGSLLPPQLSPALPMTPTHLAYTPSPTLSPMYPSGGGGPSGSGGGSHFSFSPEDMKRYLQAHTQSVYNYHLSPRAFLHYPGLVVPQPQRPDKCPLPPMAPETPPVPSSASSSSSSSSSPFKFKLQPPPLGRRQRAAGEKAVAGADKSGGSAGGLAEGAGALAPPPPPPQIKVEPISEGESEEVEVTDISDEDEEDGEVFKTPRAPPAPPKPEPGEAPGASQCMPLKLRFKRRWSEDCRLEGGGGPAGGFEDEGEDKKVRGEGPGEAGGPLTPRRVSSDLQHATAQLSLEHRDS
Conditions: protein: recombinant; tags: N-terminal GST; dsDNA, one strand shown. Summed up: as §1

The target in another test is T7, ETV3L (Homo sapiens, UniProt Q6ZN32 1-361).
T7 sequence: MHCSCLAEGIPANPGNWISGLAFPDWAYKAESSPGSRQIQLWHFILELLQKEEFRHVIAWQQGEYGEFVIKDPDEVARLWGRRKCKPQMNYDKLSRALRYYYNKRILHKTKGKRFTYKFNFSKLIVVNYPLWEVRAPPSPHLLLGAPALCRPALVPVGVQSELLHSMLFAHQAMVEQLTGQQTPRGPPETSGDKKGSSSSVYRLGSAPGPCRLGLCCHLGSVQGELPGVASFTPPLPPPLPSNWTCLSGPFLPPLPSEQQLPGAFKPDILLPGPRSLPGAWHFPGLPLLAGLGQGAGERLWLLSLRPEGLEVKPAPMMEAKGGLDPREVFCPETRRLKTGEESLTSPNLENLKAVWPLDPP
Conditions: protein: recombinant; tags: N-terminal GST; dsDNA, one strand shown. The method, boiled down:
as §1

The target of the next test is T8, ETS2 (Homo sapiens, UniProt P15036 1-469).
T8 sequence: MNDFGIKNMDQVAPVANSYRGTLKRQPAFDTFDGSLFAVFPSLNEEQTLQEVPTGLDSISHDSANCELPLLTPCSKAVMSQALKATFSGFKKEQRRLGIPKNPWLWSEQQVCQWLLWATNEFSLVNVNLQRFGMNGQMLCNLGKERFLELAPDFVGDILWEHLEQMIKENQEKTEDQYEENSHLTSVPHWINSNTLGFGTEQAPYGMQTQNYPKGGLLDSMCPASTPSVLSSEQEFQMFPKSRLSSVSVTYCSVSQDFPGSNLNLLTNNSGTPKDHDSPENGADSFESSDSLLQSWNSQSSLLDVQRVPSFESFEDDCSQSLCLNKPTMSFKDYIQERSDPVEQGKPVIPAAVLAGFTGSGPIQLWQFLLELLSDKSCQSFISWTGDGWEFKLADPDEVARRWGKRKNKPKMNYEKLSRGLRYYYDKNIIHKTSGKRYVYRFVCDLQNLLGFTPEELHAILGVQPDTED
The following applies: protein: recombinant; tags: N-terminal GST; dsDNA, one strand shown. Summed up: as §1

The next test has as its target T9, SPDEF (Homo sapiens, UniProt O95238 1-335).
T9 sequence: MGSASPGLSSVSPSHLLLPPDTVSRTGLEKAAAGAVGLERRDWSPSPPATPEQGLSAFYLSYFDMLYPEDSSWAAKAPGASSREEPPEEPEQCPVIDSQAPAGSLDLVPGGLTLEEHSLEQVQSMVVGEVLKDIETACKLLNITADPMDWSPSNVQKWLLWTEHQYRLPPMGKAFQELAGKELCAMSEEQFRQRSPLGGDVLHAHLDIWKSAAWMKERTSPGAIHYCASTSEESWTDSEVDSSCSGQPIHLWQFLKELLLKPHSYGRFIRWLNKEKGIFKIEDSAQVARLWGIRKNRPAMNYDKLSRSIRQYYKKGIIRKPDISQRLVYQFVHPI
The following applies: protein: recombinant; tags: N-terminal GST; dsDNA, one strand shown. Summed up: as §1

For a further test, the target named is T10, ETV7 (Homo sapiens, UniProt Q9Y603 1-341).
T10 sequence: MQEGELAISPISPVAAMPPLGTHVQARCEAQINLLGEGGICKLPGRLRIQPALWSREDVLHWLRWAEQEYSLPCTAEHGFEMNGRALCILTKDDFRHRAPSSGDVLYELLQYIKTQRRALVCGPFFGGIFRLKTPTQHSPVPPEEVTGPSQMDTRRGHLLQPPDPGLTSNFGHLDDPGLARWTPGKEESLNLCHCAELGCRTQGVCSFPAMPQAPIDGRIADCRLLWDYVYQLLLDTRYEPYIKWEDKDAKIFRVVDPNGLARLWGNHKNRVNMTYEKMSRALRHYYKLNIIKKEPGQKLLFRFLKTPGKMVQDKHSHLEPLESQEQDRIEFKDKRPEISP
Conditions: protein: recombinant; tags: N-terminal GST; dsDNA, one strand shown. The method, boiled down:
as §1

For a further test, the target named is T11, ELF5 (Homo sapiens, UniProt Q9UKW6-2 1-255).
T11 sequence: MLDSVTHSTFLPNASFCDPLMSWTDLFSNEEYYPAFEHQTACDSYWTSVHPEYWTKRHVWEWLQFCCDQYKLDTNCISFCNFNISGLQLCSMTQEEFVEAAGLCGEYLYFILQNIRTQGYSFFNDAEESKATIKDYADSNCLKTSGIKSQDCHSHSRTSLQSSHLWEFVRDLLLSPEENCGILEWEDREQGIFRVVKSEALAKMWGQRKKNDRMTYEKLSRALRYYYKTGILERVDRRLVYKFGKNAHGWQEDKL
Conditions: protein: recombinant; tags: N-terminal GST; dsDNA, one strand shown. Summed up: as §1

In a further test the target is T12, ETV3 (Homo sapiens, UniProt P41162-2 1-143).
T12 sequence: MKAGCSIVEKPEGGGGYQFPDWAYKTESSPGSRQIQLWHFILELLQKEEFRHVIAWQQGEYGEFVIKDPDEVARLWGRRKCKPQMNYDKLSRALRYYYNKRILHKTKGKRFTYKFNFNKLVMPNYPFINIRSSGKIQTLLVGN
Conditions: protein: recombinant; tags: N-terminal GST; dsDNA, one strand shown. Summed up:
as §1

The target in a further test is ETV6 (Homo sapiens, UniProt P41212 1-452). Conditions: protein: recombinant; tags: N-terminal GST; dsDNA, one strand shown. The method, boiled down:
as §1

ETV5, sequence (P41161 whole entry): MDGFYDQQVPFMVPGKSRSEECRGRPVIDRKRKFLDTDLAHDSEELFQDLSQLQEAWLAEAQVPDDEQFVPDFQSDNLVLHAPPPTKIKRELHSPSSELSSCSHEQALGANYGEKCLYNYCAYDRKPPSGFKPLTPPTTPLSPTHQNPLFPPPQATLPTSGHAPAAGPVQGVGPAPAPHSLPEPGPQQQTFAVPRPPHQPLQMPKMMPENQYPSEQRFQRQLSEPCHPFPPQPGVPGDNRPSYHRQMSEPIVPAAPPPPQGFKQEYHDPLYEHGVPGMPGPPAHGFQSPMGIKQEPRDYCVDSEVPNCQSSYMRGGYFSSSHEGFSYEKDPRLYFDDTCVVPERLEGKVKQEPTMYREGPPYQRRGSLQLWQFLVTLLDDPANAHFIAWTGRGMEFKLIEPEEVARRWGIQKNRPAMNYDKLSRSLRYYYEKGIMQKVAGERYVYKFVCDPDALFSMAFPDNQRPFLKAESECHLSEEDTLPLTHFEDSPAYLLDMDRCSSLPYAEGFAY
ETV6, sequence (P41212 whole entry): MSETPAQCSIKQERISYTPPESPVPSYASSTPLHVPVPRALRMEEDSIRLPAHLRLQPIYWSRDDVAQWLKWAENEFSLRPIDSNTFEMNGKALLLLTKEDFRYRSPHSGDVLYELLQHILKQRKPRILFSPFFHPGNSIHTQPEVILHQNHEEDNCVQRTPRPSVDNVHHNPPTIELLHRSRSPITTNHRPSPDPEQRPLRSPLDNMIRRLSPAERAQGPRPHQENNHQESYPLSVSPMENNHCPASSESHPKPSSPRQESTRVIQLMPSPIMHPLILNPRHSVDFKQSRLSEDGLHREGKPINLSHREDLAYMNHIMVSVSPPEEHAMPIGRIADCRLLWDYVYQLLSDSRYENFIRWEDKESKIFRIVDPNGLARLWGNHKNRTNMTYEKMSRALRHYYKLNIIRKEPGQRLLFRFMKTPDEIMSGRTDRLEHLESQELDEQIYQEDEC
HSF1, sequence (Q00613 whole entry): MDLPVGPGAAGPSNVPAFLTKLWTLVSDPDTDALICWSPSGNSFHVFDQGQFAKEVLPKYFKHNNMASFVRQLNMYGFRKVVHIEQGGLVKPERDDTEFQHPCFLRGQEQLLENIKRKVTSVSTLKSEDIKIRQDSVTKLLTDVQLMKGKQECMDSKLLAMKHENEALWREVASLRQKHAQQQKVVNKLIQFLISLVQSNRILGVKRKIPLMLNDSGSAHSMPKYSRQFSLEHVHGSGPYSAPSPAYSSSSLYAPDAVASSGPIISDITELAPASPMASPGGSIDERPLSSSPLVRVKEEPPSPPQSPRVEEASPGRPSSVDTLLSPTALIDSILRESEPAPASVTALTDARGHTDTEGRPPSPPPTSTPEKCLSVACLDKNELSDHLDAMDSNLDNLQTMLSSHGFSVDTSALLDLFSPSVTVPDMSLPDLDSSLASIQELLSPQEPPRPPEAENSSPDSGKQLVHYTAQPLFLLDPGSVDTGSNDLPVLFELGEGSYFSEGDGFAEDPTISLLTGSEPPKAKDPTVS
ELF4, sequence (Q99607 whole entry): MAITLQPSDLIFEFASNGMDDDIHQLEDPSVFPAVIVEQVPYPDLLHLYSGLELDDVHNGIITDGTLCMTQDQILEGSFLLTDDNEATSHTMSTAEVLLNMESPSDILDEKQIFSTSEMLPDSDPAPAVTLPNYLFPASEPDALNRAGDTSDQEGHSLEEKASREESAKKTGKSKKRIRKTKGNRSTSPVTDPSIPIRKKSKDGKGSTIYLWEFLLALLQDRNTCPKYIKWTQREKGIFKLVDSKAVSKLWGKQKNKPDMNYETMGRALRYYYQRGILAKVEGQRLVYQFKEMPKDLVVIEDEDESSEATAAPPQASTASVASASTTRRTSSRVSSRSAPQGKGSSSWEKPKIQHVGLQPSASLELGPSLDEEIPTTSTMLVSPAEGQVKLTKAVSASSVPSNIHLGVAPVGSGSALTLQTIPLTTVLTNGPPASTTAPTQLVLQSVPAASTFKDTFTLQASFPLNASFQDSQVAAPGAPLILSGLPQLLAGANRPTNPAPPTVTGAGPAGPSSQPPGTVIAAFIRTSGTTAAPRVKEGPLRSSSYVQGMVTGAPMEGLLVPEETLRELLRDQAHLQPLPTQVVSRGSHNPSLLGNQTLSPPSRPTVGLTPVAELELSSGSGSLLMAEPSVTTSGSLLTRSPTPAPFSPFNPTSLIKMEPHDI
ETV1, sequence (P50549 whole entry): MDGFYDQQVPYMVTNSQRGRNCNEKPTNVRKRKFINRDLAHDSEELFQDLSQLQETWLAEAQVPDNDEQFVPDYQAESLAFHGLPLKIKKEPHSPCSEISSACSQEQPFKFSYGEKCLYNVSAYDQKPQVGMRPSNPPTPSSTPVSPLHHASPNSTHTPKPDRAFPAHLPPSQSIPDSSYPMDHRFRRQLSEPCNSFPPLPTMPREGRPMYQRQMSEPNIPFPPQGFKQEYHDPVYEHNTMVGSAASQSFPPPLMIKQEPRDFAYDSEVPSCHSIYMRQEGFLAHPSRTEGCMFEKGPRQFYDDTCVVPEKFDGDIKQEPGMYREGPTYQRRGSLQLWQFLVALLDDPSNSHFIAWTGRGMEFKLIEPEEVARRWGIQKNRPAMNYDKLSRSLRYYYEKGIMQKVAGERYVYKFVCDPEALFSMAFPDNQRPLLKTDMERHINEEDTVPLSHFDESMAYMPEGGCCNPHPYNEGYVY

As to TTGTTT, the binding signal was 1.45 fold enrichment (6-mer frequency, TF over GST control) with FEV; 1.53 fold enrichment (6-mer frequency, TF over GST control) with ETV5; 1.24 fold enrichment (6-mer frequency, TF over GST control) in the test with HSF1; 1.08 fold enrichment (6-mer frequency, TF over GST control) with SPIC; 1.44 fold enrichment (6-mer frequency, TF over GST control) with ELF4; 1.61 fold enrichment (6-mer frequency, TF over GST control) with ELK4. Also, the binding signal is 1.32 fold enrichment (6-mer frequency, TF over GST control) in the test with ETV2; 1.61 fold enrichment (6-mer frequency, TF over GST control) with ELF3; 1.45 fold enrichment (6-mer frequency, TF over GST control) in the test with CRX; 1.38 fold enrichment (6-mer frequency, TF over GST control) in the test with ETV1; 1.45 fold enrichment (6-mer frequency, TF over GST control) in the test with ERF; 1.46 fold enrichment (6-mer frequency, TF over GST control) in the test with ETV3L. Besides, the binding signal was 1.39 fold enrichment (6-mer frequency, TF over GST control) in the test with ETS2; 1.32 fold enrichment (6-mer frequency, TF over GST control) with SPDEF; 1.6 fold enrichment (6-mer frequency, TF over GST control) with ETV7; 1.37 fold enrichment (6-mer frequency, TF over GST control) with ELF5; 1.5 fold enrichment (6-mer frequency, TF over GST control) in the test with ETV3; 1.53 fold enrichment (6-mer frequency, TF over GST control) with ETV6.
